IL-1B inflam inh: qHTS for Inhibitors of Inflammasome Signaling: IL-1-beta AlphaLISA Primary Screen | THP-1 LPS/ATP IL-1B secretion, AlphaLISA, 16 h; active compounds read low | activity change, % at 57.5 µM | 360,000 compounds, 4.7% hits | AID 743279, 2014; in the data active = activity change below about -50%; inconclusive = mostly about -30% to -49%
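Secreted IL-1B measured by AlphaLISA bead assay after 16 h compound exposure of THP-1 cells; compounds (final up to 57.5 uM) added 1 h before LPS (250 ng/mL) and ATP (1.25 mM) stimulation; lower signal means less secretion.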
DT40 TDP1 CPT: qHTS for Inhibitors of human tyrosyl-DNA phosphodiesterase 1 (TDP1): qHTS in cells in presence of CPT; chicken DT40 Tdp1-/-;hTDP1 cells + 20 nM CPT, ATP luminescence, 48 h; Potency, µM (doses to about 46.2 µM), inactives show at the top dose activity change, negative = growth inhibition, usual class: inhibitors; 420,000 compounds, 12% hits; note: potency is the fitted concentration of half-maximal effect; nearly all actives have a fitted effect of over 55% in size
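Chicken DT40 Tdp1-/- cells complemented with human TDP1, 400 cells/well, exposed to compounds plus 20 nM camptothecin for at least 48 h at 37 C; viability read as ATP content by CellTiter-Glo luminescence.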
TDP1 cell noCPT: qHTS for Inhibitors of human tyrosyl-DNA phosphodiesterase 1 (TDP1): qHTS in cells in absence of CPT; 420,000 compounds, 15% hits; DT40 Tdp1-/- hTDP1 cells, no CPT, ATP luminescence, 48 h; Potency, µM (highest dose often 46.2 µM), for the others: at the top dose activity change, negative = growth inhibition, hits mostly inhibitors; note: potency is the fitted concentration of half-maximal effect; nearly all actives have a fitted effect of over 55% in size
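Growth kinetics read by CellTiter-Glo luminescence after ≥48 hr at 37 °C. Cells: DT40 Tdp1-/- stably carrying human TDP1, 400 per well, compound exposure in the absence of CPT (DMSO vehicle).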
HT1080 IDH1KD tx: qHTS for induction of synthetic lethality in tumor cells producing 2HG: qHTS for the HT-1080-IDH1KD cell line | HT-1080 IDH1 knockdown viability, ATP luminescence, 48 h | Potency, µM (doses to about 46.1 µM), for the others: at the highest dose activity, negative = toxicity, most hits filed as cytotoxic | 360,000 compounds, 2% hits;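 note: potency is the fitted concentration of half-maximal effect; 0% = DMSO wells and -100% = cell-free medium wells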
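After a 2 h attachment period, IDH1KD HT-1080 cells took pin-transferred compound for 48 h at 37 °C; ATP-based luminescence after 10 min room-temperature reagent incubation reported viability.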
HT1080-NT tox: qHTS for induction of synthetic lethality in tumor cells producing 2HG: qHTS for the HT-1080-NT fibrosarcoma cell line; HT-1080-NT fibrosarcoma viability, CellTiter-Glo ATP luminescence, 48 h; Potency, µM (doses to about 46.1 µM), for inactives: at the highest dose activity, negative = less viability, hits mostly cytotoxic; 360,000 compounds, 1.6% hits;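 note: NT is the 2HG producing partner of a matched IDH1 knockdown line; potency is the fitted concentration of half-maximal effect; 0% = DMSO-treated cells and -100% = media-only wells without cells; nearly all actives have a fitted effect of over 55% in size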
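Read-out is CellTiter-Glo luminescence after 10 minutes at room temperature, following 48 hours' compound treatment of HT-1080-NT cells (750 cells/well, RPMI, 5% FBS, 37 degrees C).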
* = called active by the depositor; ? = inconclusive; . = no result given; [ ] = another dose, or the depositor's remark. An excerpt weighted towards active compounds, which were near 19% of everything screened. Unless noted, calls come from the whole dose curve; as a rule, active = well fitted curve in the direction sought with a large enough effect; inconclusive = small, poorly fitted or top-dose-only effect, or another doubt; inactive = no such curve, though single readings can be large; an effect the other way counts as inactive or inconclusive. Unless noted, % is set by controls: 0 for no effect and ±100 for the full control effect.

SMILES | IL-1B inflam inh | DT40 TDP1 CPT | TDP1 cell noCPT | HT1080 IDH1KD tx | HT1080-NT tox
CN(CC(=O)Nc1ccc(F)cc1)C(=O)COC(=O)Cc1c(F)cccc1Cl | -17 | -12% | 6.5µM* | -3% | -5%
O=C(CN1CCc2ccccc21)NC(=O)NC1CCCCC1 | 0 | ? | ? | -3% | -3%
CCOc1ccc(CCNC(=O)C2CC(C)=CCC2C(=O)O)cc1OCC (stereo unspecified) | 8 | 0% | ? | 0% | 12%
CCCCCCN1C[C@@H](O)[C@H](n2cc(C3CC3)nn2)C[C@@H]1c1ccc(OC)cc1 | 16 | ? | ? | 3% | -1%
COc1ccc(Nc2nc(C(=O)NCc3ccco3)cs2)cc1 | -4 | 23µM* | ? | -7% | -22%
CN(Cc1ccco1)C(=O)Cn1nc(-c2ccc(Cl)cc2)ccc1=O | -7 | ? | ? | 0% | -2%
O=c1[nH]c(-c2ccncc2)nc2ccccc12 | 17 | 21µM* | ? | -8% | -7%
O=C(Nc1ncccn1)C1=C(O)c2ccccc2S(=O)(=O)N1Cc1ccccc1 | -2 | -10% | 5% | -3% | -2%
CCOC(=O)Cc1csc(NC(=S)NC(=O)c2cccc([N+](=O)[O-])c2)n1 | 6 | -19% | ? | 17% | 18%
Cc1cc(C(C)(C)CC(C)(C)C)ccc1OCCOCC[N+](C)(C)Cc1ccccc1 | 23 | 3.7µM* | 4.1µM* | ? | ?
COc1cccc(C2C(C(=O)Nc3ccccc3)=C(C)Nc3nc(-c4ccccc4)nn32)c1OC (stereo unspecified) | . | 16µM* | ? | . | .
Cc1ccc(OCCNC(=O)c2cccc(S(=O)(=O)NCc3ccccc3)c2)cc1 | 13 | 4.1µM* | 4.6µM* | 7.3µM* | ?
Cc1nc(-c2ccc(S(=O)(=O)N(C)Cc3ccccc3)cc2)co1 | . | 26µM* | 21µM* | . | .
CCc1nc2ccc(C(=O)N(C)CCCN(C)C)cn2c1N(C)CCCc1ccccc1 | -12 | ? | ? | ? | ?
Nc1c(-c2nc(-c3ccccc3Cl)no2)nnn1-c1ccccc1C(F)(F)F | . | 2% | -8% | . | .
O=C(NCc1ccccc1Cl)c1ccccc1CCc1ccccc1 | -15 | ? | 16µM* | -10% | -9%
CCC(=O)N1CCCC(C)(C(=O)Nc2ccc3oc(CC)nc3c2)C1 (stereo unspecified) | 43 | -7% | -2% | 0% | 15%
O=C(Cc1cccs1)NCc1ccc(Cl)cc1Cl | -7 | -1% | -13% | 0% | 11%
CN1/C(=C\C(=O)c2cccs2)Sc2ccccc21 | -14 | ? | 10µM* | ? | ?
CC(=O)N1c2ccc(S(=O)(=O)N3CCC(C(=O)N4CC(C)CC(C)C4)CC3)cc2CC1C (stereo unspecified) | -14 | 21µM* | ? | -7% | -2%
O=C(NCc1ccccn1)c1cccc(NS(=O)(=O)c2ccccc2F)c1 | 2 | 23% | -8% | 1% | 11%
Cc1ccc(CNC(=O)[C@H](Cc2ccccc2)NC(=O)C2CCNCC2)cc1 | -4 | -2% | 13% | ? | 0%
NC(=O)c1cccnc1Oc1ccc(Cl)cc1 | -2 | 8% | -22% | 4% | 3%
COC(=O)N1CCC2(CC1)CN(C(=O)Nc1ccc(OC)cc1)C2 | . | 7% | -1% | . | .
Cc1cc(N=Nc2c(O)c3ccccc3[nH]c2=O)ccc1N=Nc1ccc(C(=O)N(C)C)cc1 | 26 | 10µM* | 7.3µM* | -2% | 1%
SMILES | IL-1B inflam inh | DT40 TDP1 CPT | TDP1 cell noCPT | HT1080 IDH1KD tx | HT1080-NT tox
Cc1nc(NC(=O)c2ccccc2)sc1-c1cc(C(=O)N2CCOCC2)nn1Cc1ccccc1 | -3 | 21µM* | -18% | 2% | -12%
COc1cc(NC(=O)c2ccccc2)c(OC)cc1NC(=O)CN1CCOCC1 | ? | -20% | ? | 25% | 11%
COc1ccc(CNC(=O)CSc2ncc3c(n2)-c2cc(Cl)ccc2N(Cc2ccccc2)S3(=O)=O)cc1 | . | 2% | -17% | . | .
COc1ccc(NS(=O)(=O)c2cc(NC(=O)c3cccc(OCc4c(C)noc4C)c3)ccc2OC)cc1 | 4 | ? | 23µM* | -11% | 0%
CC1(c2ccc(Cl)cc2)NC(=S)N2C1NC(=S)N2c1ccccc1 (stereo unspecified) | ? | -11% | -29% | -18% | -1%
Cc1cccc(N(Cc2cc3ccccc3[nH]c2=O)C(=O)c2cccs2)c1 | ? | ? | 23µM* | -2% | -29%
CCCN(CCC)S(=O)(=O)c1ccc(Cl)c(OC)c1 | -16 | ? | 13µM* | -2% | -6%
Cc1cccc(-c2nc(=S)c3c(n2Cc2ccco2)CCCC3)c1 | 6 | 21µM* | ? | -8% | -3%
CN(CC(=O)Nc1ccccc1Cl)C(=O)c1ccc(Cl)c(S(=O)(=O)N2CCCCCC2)c1 | -3 | -15% | ? | -10% | -21%
O=C(CC(=O)N/N=C/c1cccs1)NCc1ccccc1 | 2 | 9% | -22% | 7% | 4%
CC1=NN(C(N)=S)C(=O)C1N=Nc1ccc(S(N)(=O)=O)cc1 (stereo unspecified) | 0 | -8% | -9% | 2% | -1%
CCN(CC)S(=O)(=O)c1cc(-c2nnc(-c3ccc(Br)cc3)o2)ccc1Br | ? | 15µM* | 9.2µM* | 1%[9.24 µM] | 2%
CCc1ccc(CCC(=O)N2CCN(S(=O)(=O)c3ccc(Br)cc3)CC2)cc1 | -7 | ? | 18µM* | -22% | -16%
COCC1CCN(C(=O)c2ccc3oc(C(C)C)nc3c2)C1 (stereo unspecified) | 0 | 3% | 3% | -2% | 6%
NC(Cc1ccc(Cl)cc1)c1csc(NC(=O)Nc2ccccc2-c2ccccc2)n1 (stereo unspecified) | ? | 13µM* | 12µM* | ? | ?
